About 550 (24%) of roughly 2,300 compounds were called active. Not all results are given here. Entries with a potency or affinity are not part of this list. Values without a mark were called inactive. The rule behind the calls is not given here.
Assay: Vero E6 cell cytotoxicity, dose response, cytotoxicity control for non-replicating M. tuberculosis project, secondary assay (AID 492998);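 note: 100% = vehicle-treated cells and 0% = background wells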
Conditions: series mostly up to 20 µM; viability: at the top concentration

| SMILES | viability |
| --- | --- |
| COc1ccc(N2C(=O)CC(Sc3nc4ccccc4s3)C2=O)cc1OC (stereo not given) | 91.9% |
| COc1ccc(C(=O)CCS(=O)(=O)c2ccc(C)cc2)cc1OC | 86.7% |
| O=C1Nc2ccc(Br)cc2/C1=C/C(=O)c1ccc2c(c1)OCO2 | 80.7% |
| O=C(N/N=C/C=C/c1ccccc1)c1cccs1 | 112% |
| c1ccc(-c2nnc(SCc3nnc(-c4cccs4)o3)o2)cc1 | 102% |
| CCOC(=O)Cc1nc2cc(Cl)ccc2o1 | 91.9% |
| O=C1c2ccccc2CC1Sc1nnc(-c2ccncc2)o1 (stereo not given) | 87.8% |
| CCn1cc(C(=O)O)c(=O)c2cc(F)c(N3CCN(C(=S)NC(=O)c4ccccc4)CC3)cc21 | 96.2% |
| O=C(COc1ccc(Cl)cc1)Nc1ccc(Cl)cn1 | 94.3% |
| COc1cccc(COC(=O)CCNC(=O)c2ccc(Cl)cc2)c1OC | 108% |
| CC(/C=C/c1ccco1)=N\NC(=O)c1cccc(Cl)c1 | 71.9% |
| CN(C)CC/C=C1/c2ccc(F)cc2Sc2ccc(Cl)cc21 | 84.2% |
| O=C(COC(=O)c1ccc(Cl)s1)c1ccc[nH]1 | 97.2% |
| O=C(NC(=S)Nn1cnc2c(cnn2-c2ccccc2)c1=O)c1ccccc1 | 91.2% |
| CC(NC(=O)c1cc([N+](=O)[O-])cc([N+](=O)[O-])c1)c1ccc(-n2ccnc2)cc1 (stereo not given) | 82.4% |
| Cc1cccc(C)c1NC(=O)c1sc(N)nc1-c1ccccc1 | 96.4% |
| O=C(COC(=O)Cc1ccc(Br)cc1)Nc1ccc(N2CCOCC2)cc1 | 105% |
| O=C(COC(=O)c1cc2ccccc2oc1=O)Nc1ccc(F)cc1F | 110% |
| Clc1ccc(OC2CCN(Cc3nc(CC4CC4)no3)CC2)cc1 | 106% |
| CCOC(=O)CCSc1n[nH]c(=S)s1 | 102% |
| C(=C\c1ccccc1)/CSc1nc2ncccc2[nH]1 | 99.6% |
| CC(C)=CCN1CCN(Cc2cn(C(C)C)c3ccccc23)CC1CCO (stereo not given) | 110% |
| Cc1ccc(/C=C2\SC(N3CCCC3)=NC2=O)cc1 | 99.1% |
| CC(C)N1C(=O)NC(=O)C2(Cc3cc([N+](=O)[O-])ccc3N(C)C2c2ccccc2)C1=O (stereo not given) | 79.5% |
| Cc1ccc(OCC(=O)Nc2ccc([N+](=O)[O-])cc2)cc1 | 106% |

| SMILES | viability |
| --- | --- |
| Cc1ccc(NC(=O)COCC(=O)Nc2ccc(C)cc2)cc1 | 99.8% |
| COc1cc(Cl)cc(/C=N/NC(N)=O)c1O | 97.2% |
| NC(N)=N/N=C/c1cccc([N+](=O)[O-])c1O | 94.7% |
| O=C(NNc1nc2ccccc2s1)Nc1ccc(F)cc1 | 104% |
| O=[N+]([O-])c1c(Nc2ccccn2)cc(Cl)c2nonc12 | 109% |
| O=C(N/N=C/c1cccc([N+](=O)[O-])c1O)c1cccs1 | 75.8% |
| O=C(N/N=C/C=C/c1ccccc1[N+](=O)[O-])c1ccncc1 | 102% |
| CC1CCC/C(=C\Nc2ccc(C(=O)O)c(O)c2)C1=O (stereo not given) | 104% |
| Oc1ccccc1Nc1nc(NCC2CCCO2)c2ccccc2n1 (stereo not given) | 83.6% |
| CCSc1nsc(NC(=O)Nc2ccc(F)cc2F)n1 | 82.9% |
| Clc1ccc(OCCCCN2CCc3ccccc3C2)cc1 | 93.4% |
| COc1ccc(CC(=O)Nc2nccs2)cc1OC | 101% |
| COc1ccc(CCNc2cc(-c3ccccc3)nc3ncnn23)cc1 | 81.3% |
| CCOC(=O)Cn1c(C)c(Br)c(=O)c2cccc(C)c21 | 108% |
| FC(F)(F)c1nc(SCc2ccc(Cl)cc2Cl)n[nH]1 | 107% |
| CC1CCCN(CCC(=O)c2ccc(Br)cc2)C1 (stereo not given) | 83.4% |
| CNc1nnc(Sc2ncccc2[N+](=O)[O-])s1 | 98% |
| CN(CC(=O)Nc1ccc(C#N)cc1)Cc1ccc(Cl)c(Cl)c1 | 108% |
| COC(=O)COc1ccc2c(=O)c(Oc3ccccc3)c(C)oc2c1 | 99.2% |
| Cc1nn(C)cc1/C=N/NC(=O)c1sc2ccccc2c1Cl | 94.7% |
| Cc1ccc(C(=O)N/N=C/c2cccc3ccccc23)cn1 | 102% |
| Cc1[nH]nc2c1C(c1ccc(OC(=O)c3ccco3)cc1)C(C#N)=C(N)O2 (stereo not given) | 94.5% |
| CCC(=O)c1ccc(OCC(=O)OCC(=O)N2CCc3ccccc3C2)cc1 | 110% |
| O=C1NC(=O)C(=Cc2ccc(Oc3ccc([N+](=O)[O-])cc3)cc2)C(=O)N1 | 88.1% |
| CO/N=C/CC(=O)c1ccc(OC)cc1 | 89.5% |

| SMILES | viability |
| --- | --- |
| COc1ccc(/C(=N/O)C(C)(C)NO)cc1 | 87.5% |
| C/C(=N/Nc1ccnc2cc(Cl)ccc12)c1ccc(N)cc1 | 74% |
| CCC(C)(C)c1ccc(OCC(=O)Nc2ccncc2)cc1 | 117% |
| O=C(Nc1nnc(-c2ccc(Cl)cc2)o1)c1nc2ccccc2s1 | 99.2% |
| O=C(Nc1nnc(-c2ccc(Cl)cc2)o1)c1cccc(N2C(=O)CCC2=O)c1 | 98.3% |
| O=C(COc1ccccc1)Nc1nnc(-c2ccc(Cl)cc2)o1 | 104% |
| O=C(Nc1nnc(-c2ccc(Cl)cc2)o1)C1=COCCO1 | 103% |
| COC(=O)COc1cccc(/C=N/NC(=O)CCSc2ccccc2)c1 | 105% |
| Cc1ccc(-c2cc(C(F)(F)F)n3nc(C(=O)NCCCn4ccnc4)cc3n2)cc1C | 80.5% |
| CCc1cc2c(=O)n(C(C)C(=O)OC3CCCCC3)cnc2s1 (stereo not given) | 88.8% |
| CCCCn1c(O)c(/C=C2/C=CC=N2)c(=O)[nH]c1=O | 71.6% |
| N=C1/C(=C\c2coc3ccccc3c2=O)C(=O)N=C2SC=CN12 | 94.4% |
| CCOC(=O)C1CCN(c2nc3cc(OC)ccc3cc2C#N)CC1 | 91.1% |
| COC(=O)c1cccc(NC(=O)COc2cccc([N+](=O)[O-])c2)c1 | 92.5% |
| O=C(NNC1CC(=O)N(c2ccccc2)C1=O)c1ccco1 (stereo not given) | 104% |
| COC(=O)c1ccc(Cn2cc(C(F)(F)F)cc([N+](=O)[O-])c2=O)cc1 | 98.5% |
| O=C(CC1CCCCC1)NCc1ccccc1 | 86.9% |
| Cc1nnc(N/N=C/c2ccc(-c3ccccc3F)o2)n1N | 100% |
| COC(=O)CCn1c(C)cc(C(=O)COc2ccccc2C(N)=O)c1C | 97.8% |
| Clc1ccc2c(N3CCCC3)ccnc2c1 | 92.1% |
| Fc1ccc(-c2nn(-c3ccccc3)cc2CNCc2ccccc2)cc1 | 84.3% |
| O=c1oc(-c2cccs2)nc2c1cnn2-c1ccccc1 | 104% |
| CSc1ccccc1C(=O)NCc1ccc(S(N)(=O)=O)cc1 | 103% |
| Cc1[nH]n(-c2ccccc2)c(=O)c1C=Nc1cnc2ccccc2c1 | 103% |
| O=C(COC(=O)c1ccccc1Cl)NCCC1=CCCCC1 | 103% |

— PubChem BioAssay AID492998 (Southern Research Specialized Biocontainment Screening …, 2010)
